An excerpt weighted towards active compounds, which were near 21% of everything screened.
MRP resist rev: reversal of MRP1-mediated doxorubicin resistance, primary screen, H69AR cells, doxorubicin co-treatment; AID 602, 2007; 85,000 compounds, 0.04% hits; H69AR cells + 2 uM doxorubicin, CellTiter-Glo, 72 h; differential viability (reversal), % at 10 µM;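 active means viability drop by adding the cancer drug above about 55%, with treated viability meeting a 40% cutoff, limit read from the data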;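 further: viability without doxorubicin minus viability with 2 µM doxorubicin for each compound; larger differential means the compound sensitizes cells more to doxorubicin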
CYP2C19 inh: blockers of cytochrome P450 2C19 activity – biochemical, luminescence, ADME assay, primary screen; P33261; CYP2C19 Supersomes, luciferin-H EGE luminescence, 30 min; inhibition, % at 5 µM; 96,000 compounds, 21% hits;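 active means CYP2C19 inhibition above a set limit at 5 µM in the primary screen, cut at about 50% in these data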;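 further: plate controls were negative control wells for no effect and 2.5 mM tranylcypromine positive control for full effect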
Target sequence (P33261 whole entry, looked up): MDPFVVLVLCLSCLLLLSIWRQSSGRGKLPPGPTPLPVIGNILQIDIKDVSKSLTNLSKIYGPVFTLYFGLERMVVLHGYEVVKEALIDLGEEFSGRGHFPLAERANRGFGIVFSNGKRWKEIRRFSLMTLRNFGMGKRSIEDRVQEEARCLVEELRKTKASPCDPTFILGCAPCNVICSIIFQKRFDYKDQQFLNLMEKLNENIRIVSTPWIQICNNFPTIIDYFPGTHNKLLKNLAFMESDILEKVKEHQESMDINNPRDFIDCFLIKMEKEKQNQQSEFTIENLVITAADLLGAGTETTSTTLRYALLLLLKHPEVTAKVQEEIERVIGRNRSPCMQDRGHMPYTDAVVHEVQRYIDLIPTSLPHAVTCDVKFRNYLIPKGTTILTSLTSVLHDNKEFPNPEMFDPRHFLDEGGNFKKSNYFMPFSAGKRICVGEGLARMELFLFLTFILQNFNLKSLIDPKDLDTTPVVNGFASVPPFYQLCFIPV
CYP2C19 act: human CYP2C19 activators, primary screen, biochemical, luminescence; Cytochrome P450 2C19 (Homo sapiens), P33261; recombinant CYP2C19, luciferin-H EGE luminescence; hits give high values; 0 = fully inhibited enzyme, 1 = untreated enzyme; activation factor at 5 µM; 96,000 tested, under 10 active;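 active means activation factor of at least 2 at 5 µM in the primary screen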;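 further: 0 = wells with 2.5 mM tranylcypromine and 1 = vehicle-only wells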
MRP1 act: H69AR viability gain despite doxorubicin, primary screen, MRP-1 activator project, H69AR cells, CellTiter-Glo; viability rescue; 140,000 compounds, 0.61% hits; viability increase, % at 10 µM;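 active means viability gain under doxorubicin at or above a set limit, the compound median plus 3 SD, cut at about 4.7% in these data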;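 further: MRP-1 overexpressing cells given doxorubicin 25 µM after compound pretreatment; 18-22 h compound pretreatment then 72 h with doxorubicin before readout; 0% = doxorubicin-only wells and 100% = vehicle-treated cells without doxorubicin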
CYP2C9 activ: human CYP2C9 activators, primary screen, biochemical, luminescence; 96,000 compounds, 1.4% hits; activation factor at 5 µM; Cytochrome P450 2C9 (Homo sapiens), P11712; recombinant CYP2C9, luciferin-H conversion; hits give high values; factor 1 = untreated enzyme, 0 = blocked; AID 1024, 2008;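 active means activation factor of 2 or more for CYP2C9 at a 5 µM dose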;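 further: 0 = sulfaphenazole-blocked wells and 1 = vehicle-only wells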
CYP2C9 inhib: blockers of cytochrome P450 2C9 activity – biochemical, luminescence, ADME assay, primary screen. CYP2C9 Supersomes, luciferin-H conversion. inhibition, % at 5 µM. 96,000 compounds, 20% hits;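 active means blocking of liver enzyme CYP2C9 beyond about 50% at 5 µM, limit read from the data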
* = called active by the depositor; nt = not tested or not shown.

SMILES	MRP resist rev	CYP2C19 inh	CYP2C19 act	MRP1 act	CYP2C9 activ	CYP2C9 inhib
Cc1ccc(/C=C2\SC(=S)N(CCC(=O)NNS(=O)(=O)c3ccc(C)cc3)C2=O)cc1	nt	nt	nt	5.7*	nt	nt
CS(=O)(=O)N(CCc1ccccc1)CC(=O)NCC1CCCO1 (stereo unspecified)	-2	56*	0.4	-1	1	2
COc1ccc(OC)c(NC(=O)CSc2nc(C)cs2)c1	nt	84*	0.2	-2	0.5	54*
O=C(CCS(=O)(=O)c1ccc(Br)s1)NCc1ccccc1	12	60*	0.4	-1	0.7	34
CCOc1ccc(C(C)=O)cc1Cn1nc(C(=O)O)c2ccccc2c1=O	3	2	1	-2	0.9	5
COc1nccc(Nc2ccccc2)c1C#N	7	39	0.6	-1	1	3
CCOC(=O)c1c(NC(=S)Nc2ccc(OC)cc2)sc2c1CCC2	nt	nt	nt	-1	nt	nt
CN1C=CC=C/C1=C(\C#N)c1nc2ccccc2[nH]1	4	-1	1	1	1.1	-6
O=C(c1cccc(N2CCCC2=O)c1)N1CCN(c2ccccc2)CC1	8	nt	nt	-3	nt	nt
CC(C)(C)C1CCc2c(sc(N)c2C(N)=O)C1 (stereo unspecified)	nt	63*	0.4	-4	0.5	47
Cc1cccc(NC(=O)CSc2nc(N)c(NC(=O)c3cccs3)c(=O)[nH]2)c1C	nt	nt	nt	-1	nt	nt
CC(C)OC(=O)CSc1nnc(-c2ccccn2)n1-c1ccccc1	8	12	0.9	-1	0.9	6
Cc1nc(SCC(=O)NC(C)(C#N)C2CC2)c2c(-c3cccs3)csc2n1 (stereo unspecified)	nt	nt	nt	-2	nt	nt
CCc1ccc(NC(=O)CN2CCc3ccccc3C2)cc1	5	92*	0.1	-3	0.1	90*
Cc1cc(C)n2c(SCC(=O)Nc3ncc(C(F)(F)F)cc3Cl)nnc2n1	3	26	0.7	-1	0.4	63*
COc1ccc(-c2nn3c(-c4ccccc4)nnc3s2)cc1	-27	74*	0.3	-2	0.3	70*
CCOc1ccc(-c2nc(CSCC(=O)N3CCN(C(=O)c4ccco4)CC3)c(C)o2)cc1	10	45	0.5	-3	0.2	80*
CS(=O)(=O)c1sc2nc(-c3cccs3)cc(-c3ccccc3)c2c1N	-10	11	0.9	2	0.6	38
c1ccc(-n2ncc3c(N4CCCCC4)ncnc32)cc1	nt	83*	0.2	-2	0.2	82*
O=C1CC(/C=C/c2ccco2)=Nc2ccccc2N1	10	-4	1	-3	0.9	14
O=C1CCN2C=Nc3cccc4ccc1c2c34	nt	6	0.9	-2	0.9	13
Cc1cc(C(=O)N(C)Cc2ccc(Br)cc2)no1	6	92*	0.1	-2	0.7	31
Cc1cccc(N2CCN(C(=O)C(C)C)CC2)c1C	13	18	0.8	1	0.8	17
Cc1ccc2c(c1)N(CCC(=O)NCc1ccco1)C(=O)CO2	11	38	0.6	0	1.1	-13
CN1CCN(C(=O)CSc2nc(-c3cccs3)ccc2C#N)CC1	3	12	0.9	-3	0.6	37
SMILES	MRP resist rev	CYP2C19 inh	CYP2C19 act	MRP1 act	CYP2C9 activ	CYP2C9 inhib
O=C(CSc1nc(O)c(C2CCCCC2)c(=O)[nH]1)Nc1ccc(Cl)cc1	nt	15	0.8	0	0.3	66*
Cc1nc2c(C(=O)N3CCCC3)c[nH]n2c(=O)c1Cc1ccc(F)cc1Cl	-5	nt	nt	nt	nt	nt
N=C1C(c2nc3ccccc3c(=O)[nH]2)=C(O)CN1CCO	9	5	1	0	1	-2
CN(C)c1ccc(C(c2nnnn2C(C)(C)C)N2CCc3ccccc3C2)cc1 (stereo unspecified)	4	58*	0.4	-3	0.9	13
CC(=O)n1nc(-c2ccco2)nc1N	-9	-3	1	-2	1.1	-7
CCOc1ccccc1NC(=O)CCC(=O)O	6	22	0.8	0	0.8	21
CCC(=O)c1ccccc1OCCN1C(=O)NC(C)(C)C1=O	-5	75*	0.3	-1	0.3	67*
COc1ccc(NC(=O)CN(C)S(=O)(=O)c2cccc3cccnc23)cc1	7	70*	0.3	0	0.1	90*
O=C(NCCOC(=O)c1cccs1)c1cccnc1	nt	61*	0.4	-2	0.7	33
O=C(NCCN1C(=O)C2C3C=CC(C3)C2C1=O)Nc1ccccc1O (stereo unspecified)	4	77*	0.2	1	0.8	17
Cc1cc(C)cc(N(CC(=O)NCC2CCCO2)C(=O)CN2C(=O)COc3ccccc32)c1 (stereo unspecified)	4	21	0.8	-1	0.5	49
Cc1ccc(O)c(C2=NOC(O)(C(F)(F)C(F)F)C2)c1 (stereo unspecified)	nt	84*	0.2	-3	0.5	53*
COc1ccc(Cl)cc1NC(=O)CCc1ccccc1	nt	83*	0.2	-1	3*	-205
CCOc1ccc(NS(=O)(=O)c2ccc(NC(=S)NC(=O)CC(C)C)cc2)cc1	nt	90*	0.1	-2	0	99*
O=C(N=NC(=O)c1ccco1)c1ccc2c(O)n(N3C(=O)c4ccccc4C3=O)c(O)c2c1	nt	nt	nt	-1	nt	nt
Cc1ccc(NC(=O)COC(=O)c2ccnn2C)cc1	10	44	0.6	0	1	0
CC1=NN(C(=O)c2ccc(C)o2)C(O)(c2ccccc2)C1 (stereo unspecified)	nt	nt	nt	-2	nt	nt
CCOC(=O)CNC(=O)c1cn(CC)c(=O)c2cc(OC)c(OC)cc12	-2	-5	1	0	1	-5
Cc1ccc(C)c(N2CCN(C(=O)CCCN3C(=S)NC(C)(C)CC3C)CC2)c1 (stereo unspecified)	nt	nt	nt	-1	nt	nt
COc1ccc(OCC(=O)N2CCN(S(=O)(=O)c3ccc(Cl)cc3)CC2)cc1	10	-4	1	2	0.9	9
CC1(C)CC(=O)c2sc(NC(=O)c3cccs3)nc2C1	13	nt	nt	-1	nt	nt
C1CCc2c(nc3nnnn3c2NC2CCCC2)C1	9	7	0.9	-2	0.8	16
COc1cccc(OCCCCCCN2CCOCC2)c1	7	54*	0.5	-1	0.7	29
CCN(CC)S(=O)(=O)c1cccc(C(=O)N[C@H](C(=O)NCc2ccc(Cl)cc2)C(C)C)c1	nt	29	0.7	2	0	97*
COc1ccc(/C=C2/N=C(c3cccs3)OC2=O)cc1OC(C)C	nt	24	0.8	-1	0.3	72*
